Measurements: ChEMBL document CHEMBL4513141, “CO-ADD screening of NIH (USA) - Clinical Collection” (2021)
Measured potencies and affinities stand elsewhere.

Tested on: Escherichia coli
Conditions: Concentration 20 uM; ASSAY_TEST Inhibition of Bacterial Growth; detection method Absorption (OD600); MEDIA CAMHB; plate type 384well; NBS; CORNING #3640; time 18 hr

Row | SMILES | Inhibition [%]
1 | CC(C)NCC(O)c1cc(O)cc(O)c1 (stereo not drawn) [METAPROTERENOL] | -6.08
2 | CCc1nn(CCCN2CCN(c3cccc(Cl)c3)CC2)c(=O)n1CCOc1ccccc1.Cl [NEFAZODONE HYDROCHLORIDE] | 3.73
3 | CN(C)CC/C=C1/c2ccccc2COc2ccc(CC(=O)O)cc21.Cl [OLOPATADINE HYDROCHLORIDE] | 1.13
4 | CC(=O)Nc1nnc(S(N)(=O)=O)s1 [ACETAZOLAMIDE] | -1.89
5 | COc1ccc2[nH]c([S+]([O-])Cc3ncc(C)c(OC)c3C)nc2c1 (stereo not drawn) [OMEPRAZOLE] | -0.65
6 | CC(N)C12CC3CC(CC(C3)C1)C2.Cl (stereo not drawn) [RIMANTADINE HYDROCHLORIDE] | -3.07
7 | CCc1c(C)[nH]c2c1C(=O)C(CN1CCOCC1)CC2.Cl (stereo not drawn) [MOLINDONE HYDROCHLORIDE] | 4.7
8 | C[C@H]1O[C@@H](O[C@H]2[C@@H](O)C[C@H](O[C@H]3[C@@H](O)C[C@H](O[C@H]4CC[C@@]5(C)[C@H](CC[C@@H]6[C@@H]5C[C@@H](O)[C@]5(C)C(C7=CC(=O)OC7)CC[C@]65O)C4)O[C@@H]3C)O[C@@H]2C)C[C@H](O)[C@@H]1O (stereo partly drawn) | -7.29
9 | CC(=O)OCC(=O)[C@@]1(O)CC[C@H]2[C@@H]3CCC4=CC(=O)CC[C@]4(C)[C@H]3[C@@H](O)C[C@@]21C [HYDROCORTISONE ACETATE] | 0.56
10 | COc1ccccc1N1CCN(CC(O)COc2cccc3ccccc23)CC1 (stereo not drawn) [NAFTOPIDIL] | 7.29
11 | Cc1c(C(=O)NN2CCCCC2)nn(-c2ccc(Cl)cc2Cl)c1-c1ccc(I)cc1 | 1.46
12 | Cc1ccc(C)c(OCCCC(C)(C)C(=O)O)c1 [GEMFIBROZIL] | 2.56
13 | COc1ccccc1OCC(O)CN1CCN(CC(=O)Nc2c(C)cccc2C)CC1.Cl.Cl (stereo not drawn) [RANOLAZINE HYDROCHLORIDE] | -4.15
14 | CC(=O)CCCCn1cnc2c1c(=O)n(C)c(=O)n2C [LOMIFYLLINE] | 5.02
15 | C[C@@H]1CN(CCCn2c3ccccc3c3ccccc32)C[C@H](C)N1.Cl.O | 5.61
16 | Cc1ccccc1C(OCCN(C)C)c1ccccc1.Cl (stereo not drawn) [ORPHENADRINE HYDROCHLORIDE] | -1.64
17 | Cl.O=C1c2c(O)ccc(O)c2C(=O)c2c(NCCNCCO)ccc(NCCNCCO)c21 | 4.04
18 | CC[C@]1(O)C[C@@H]2CN(CCc3c([nH]c4ccccc34)[C@@](C(=O)OC)(c3cc4c(cc3OC)N(C)[C@H]3[C@@](O)(C(N)=O)[C@H](O)[C@]5(CC)C=CCN6CC[C@]43[C@@H]65)C2)C1.O=S(=O)(O)O [VINDESINE SULFATE] | 3.57
19 | CC[C@H](C)C(=O)O[C@H]1CCC=C2C=C[C@H](C)[C@H](CC[C@@H]3C[C@@H](O)CC(=O)O3)[C@H]21 [MEVASTATIN] | 8.43
20 | CN(C)[C@@H]1C(=O)C(C(=O)NCN2CCCC2)=C(O)[C@@]2(O)C(O)=C3C(=O)c4c(O)cccc4[C@@](C)(O)C3CC12 (stereo partly drawn) | 5.47
21 | CN(C)CCCSc1ccccc1NC(=O)/C=C/c1ccccc1.Cl.O | 3.24
22 | CCCCc1nc(Cl)c(CO)n1Cc1ccc(-c2ccccc2-c2nnn[n-]2)cc1.[K+] [LOSARTAN POTASSIUM] | 5.5
23 | COc1cc(C)c(/C=C/C(C)=C/C=C/C(C)=C/C(=O)O)c(C)c1C [ACITRETIN] | 4.27
24 | CN[C@@H]1[C@H](O)[C@H](NC)[C@H]2O[C@@]3(O)C(=O)C[C@@H](C)O[C@H]3O[C@@H]2[C@H]1O.Cl.Cl.Cl.O.O.O | 29.97
25 | CCCCC(=O)N(Cc1ccc(-c2ccccc2-c2nnn[nH]2)cc1)[C@H](C(=O)O)C(C)C | 3.3
26 | C[C@]12C[C@H](O)[C@H]3[C@@H](CCC4=CC(=O)CC[C@@]43C)[C@@H]1CC[C@@H]2C(=O)CO [CORTICOSTERONE] | 2.35
27 | CC(=O)S[C@@H]1CC2=CC(=O)CC[C@]2(C)[C@H]2CC[C@@]3(C)[C@@H](CC[C@@]34CCC(=O)O4)[C@H]12 [SPIRONOLACTONE] | 5.07
28 | CN1CCC(=C2c3ccccc3CCc3sccc32)CC1.O=C(O)/C=C\C(=O)O | 2.87
